# Screens deposited in PubChem by several laboratories.
# Sampled rows, rich in hits. Any-hit rate of the full collection: about 1.3%.
# PrPC surface inh = cell surface PrPC inhibition, primary TR-FRET screen | P04156 | TR-FRET read-out | inhibition, % at 13.8 µM | 0.43% of 370,000 active; in the data active = inhibition above about 24%; also: 0% = median of the test wells and 100% = reference compound wells
# CCHF vOTU inh = blocks the CCHF virus ovarian tumor domain protease | AID 651958 | 0.55% of 370,000 active | inhibition, % at 11.5 µM | CCHFV vOTU protease, Pep-AMC fluorescence; in the data active = inhibition above about 30%; also: 0% = vehicle wells with enzyme and 100% = no enzyme wells
# SARS 3CLpro inh-1 = SARS-CoV 3CLpro protease inhibition | P0C6X7 | recombinant SARS-CoV 3CLpro, quenched FRET peptide cleavage | inhibition, % at 6 µM | 0.14% of 290,000 active; in the data active = inhibition above about 12%
# PrP 5UTR inh = suppresses PrP 5' UTR mRNA reporter expression; cell-based PrP 5' UTR mRNA reporter, plate reader; inhibition, % (concentration not given with the values); 0.35% of 340,000 active; in the data active = inhibition above about 52%; also: 0 = median of the neutral control wells
# SARS 3CLpro inh-2 = SARS 3CLpro inhibition, confirmation assay. shares compounds with SARS 3CLpro inh-1. QFRET protease activity assay. inhibition, % at 6 µM. 36% of 380 active; in the data active = inhibition above about 13%
# * hit, by the source's call; nt = no result given.
SMILES,PrPC surface inh,CCHF vOTU inh,SARS 3CLpro inh-1,PrP 5UTR inh,SARS 3CLpro inh-2
c1ccc(COc2ccccc2CNC2CCCC2)cc1,-1,-4,3,-17,nt
Cc1ccc(C(=O)Oc2ccc3c(c2)ncn3C)cc1,-9,-2,22*,-87,31*
CC(C)C12CN(C(=O)c3ccccc3[N+](=O)[O-])CC(C(C)C)(CN(C(=O)c3ccccc3[N+](=O)[O-])C1)C2=O,-10,4,29*,2,35*
Fc1ccc(-c2nc3c(Cl)cc(C(F)(F)F)cn3c2Cc2cccc(F)c2)cc1,2,-3,nt,nt,nt
COc1cc(C(=O)Nc2ccc(N3CCN(C(=O)c4ccc(C)cc4)CC3)cc2)cc(OC)c1OC,-4,-1,14*,-16,0
O=C1c2ccccc2C(=O)c2[nH]cnc21,-45,11,2,-21,nt
Cn1cnc2cc(NC(=O)c3ccc(Cl)cc3)ccc21,4,9,33*,-44,31*
CCc1cccc(CC)c1N(COC)C(=O)Cn1nnc2ccccc21,4,11,12*,-19,13*
COc1ccc(CN2C(=O)C(CC(=O)NCc3cccc4ccccc34)CC(C(=O)N(C)C)=C2C)cc1 (stereo unspecified),0,-5,nt,nt,nt
COC(=O)CC1COc2ccccc2N1C(=O)/C=C/c1ccccc1 (stereo unspecified),6,8,46*,0,-1
Cc1c(C#N)c(O)[nH]c(=O)c1N=Nc1ccc(S(N)(=O)=O)cc1,-38,25,3,-33,nt
O=C1c2[nH]nc(-c3ccccc3O)c2C(c2ccccc2F)N1Cc1ccco1 (stereo unspecified),-5,3,13*,2,2
Cc1ccc(Oc2ccc(C(=O)NC3CCSC3=O)cn2)cc1 (stereo unspecified),-2,2,-1,-18,nt
O=C(CN1C(=O)c2ccccc2S1(=O)=O)c1ccccc1F,0,-15,9,28,nt
Cc1ccccc1N(C(=O)CCCC(=O)Nc1ccccn1)C(C(=O)NC1CCCC1)c1ccc(O)cc1 (stereo unspecified),-15,7,-1,-24,nt
O=C(/C=C/c1cccs1)Nc1scc(-c2ccccc2)c1C(=O)O,-2,12,23*,-34,61*
O=C(O)CN1C(=O)/C(=C/c2ccc(N3CCCCC3)o2)SC1=S,3,18,0,-11,nt
COc1ccc(C(=O)Nc2ccc(C)c(S(=O)(=O)N3CCOCC3)c2)cc1S(=O)(=O)N1CCCC1,8,18,nt,-22,nt
CC(C)Oc1ccc(/C=N/NC(=O)c2nnn(-c3nonc3N)c2CN(C)c2ccccc2)cc1,5,13,14*,-5,5
COCCOC(=O)/C(C#N)=C/c1cn(Cc2ccccc2)nc1-c1cccnc1,-4,-1,16*,-32,2
O=C(Oc1ccc(Br)cc1C(=O)/C=C/c1ccccc1F)c1ccco1,7,8,22*,-27,43*
Cc1cc(C)c(S(=O)(=O)Nc2cc(SCC(=O)O)c(O)c3ccccc23)cc1C,nt,nt,5,nt,nt
Cc1c(OCC(=O)N[C@@H](Cc2c[nH]c3ccccc23)C(=O)O)ccc2c1oc(=O)c1ccccc12,5,-8,14*,-57,9
O=C(/C=C/c1ccccc1)NC(NC(=S)Nc1cccc(Cl)c1)C(Cl)(Cl)Cl (stereo unspecified),10,-1,7,79*,nt
CCOc1cc(/C=N/NC(N)=O)ccc1OC(=O)c1ccc(C)cc1,nt,nt,4,nt,nt
SMILES,PrPC surface inh,CCHF vOTU inh,SARS 3CLpro inh-1,PrP 5UTR inh,SARS 3CLpro inh-2
CC(C)NC(=O)Cn1c(SCC(=O)N2CCc3ccccc3C2)nc2ccccc21,0,-9,0,8,nt
COc1ccc(C2=NN(C(=O)CSC3=NN4CCCC(=O)N=C4S3)C(c3cccc(OC)c3OC)C2)cc1 (stereo unspecified),2,9,2,-9,nt
CC1=Nc2cccc3cccc(c23)N1C,-7,3,13*,-8,-5
CC(C)CC(=O)Nc1ccccc1N1CCCC1,0,-11,0,-12,nt
NC(=O)c1ccc(-c2noc(-c3cccc(Cl)c3)n2)cc1,1,-5,nt,-48,nt
O=C(O)c1ccccc1NC(=S)NC(=O)c1sc2ccccc2c1Cl,26*,-4,2,-20,nt
COc1cccc(N2C(=O)/C(=C/c3ccc(C)o3)C(=O)NC2=S)c1,9,-16,13*,-10,-4
CC(=O)N(C)c1ccc(NS(=O)(=O)c2cc(Cl)ccc2Cl)cc1,-4,-10,14*,-24,-2
CC(NC(=O)CCl)c1ccc(Cl)c(Cl)c1 (stereo unspecified),-4,-1,20*,-7,40*
Cn1cnc2cc(OC(=O)c3ccccc3)ccc21,0,-17,15*,-4,10
COc1cccc(-c2nnc(SCC(=O)Nc3ccc(OCc4ccccc4)cc3)n2Cc2ccco2)c1,5,10,nt,nt,nt
O=C(COC(=O)CCc1ccc(S(=O)(=O)N2CCCCC2)cc1)Nc1ccc2c(c1)OCO2,6,8,1,-30,nt
Cc1ccccc1Nc1nnc(SCC(=O)Nc2ncc(C(F)(F)F)cc2Cl)s1,-3,8,20*,-16,-4
CC(C)CN(CCC(=O)O)CC(C)C,-1,0,14*,-25,-6
COc1ccc(S(=O)(=O)Nc2ccc(F)cc2)cc1N(C)S(=O)(=O)c1ccc(Cl)cc1,10,-9,17*,-1,-2
CC(C)C[C@H](NC(=O)c1nc[nH]c1C(=O)NCc1ccc(CNC(=O)OC(C)(C)C)cc1)C(=O)OC(C)(C)C,-3,22,14*,5,13*
COc1cc(/C=N/NC(=O)Nc2ccccc2)ccc1OC(C)=O,-3,-1,-1,-63,nt
C=CCn1c(CSCc2ccc(Cl)cc2)nnc1SCC(=O)NCc1ccccc1,6,1,-1,-21,nt
O=C(O)CC/C(=C\c1ccccc1[N+](=O)[O-])c1nc2ccccc2s1,-6,-7,-2,-11,nt
O=C(CN1CCSCC1)N1CCc2[nH]c3ccc(Br)cc3c2C1,nt,nt,22*,nt,75*
COc1ccc(N2C(=O)[C@@H]3[C@H](C2=O)[C@H]2c4ccccc4C=CN2[C@@H]3C(=O)Nc2ccccc2)cc1,8,9,0,-30,nt
CCOc1ccc(NC(=O)Nc2cc(OCC(F)(F)F)cc(OCC(F)(F)F)c2)cc1,10,12,2,-20,nt
CSc1cccc(NC(=O)Cc2ccccc2[N+](=O)[O-])c1,-1,9,14*,-4,6
Clc1ccc(Cn2ncc3c(N4CCCCC4)ncnc32)cc1,6,15,0,-7,nt
CCOc1ccc(/C=C2\SC(=S)N(CCCC(=O)NCCCN3CCOCC3)C2=O)cc1,-4,4,2,81*,nt
C[C@H](O)[C@@H]1CN2CCc3c([nH]c4ccc(-c5ccc6c(c5)OCO6)cc34)[C@@H]2C[C@@H]1N(C)C(=O)Nc1ccc(F)cc1,-13,-2,nt,nt,nt
CCCCOc1ccc(C(=O)NNC(=S)NC(=O)CC)cc1,nt,nt,4,28,nt
Cc1cc(=O)n(-c2ccc(O)cc2)[nH]1,1,27,-1,-16,nt
COc1cccc(NC(=O)CN(C)C(=O)c2cc3c(s2)CCCC3)c1,16,12,nt,-14,nt
